This is part of a sample that, as a whole, favours compounds with a hit. Of some 79,000 tested, about 15% had one in any assay. No stated cut-off is given here; in the data, active means growth inhibition above about 70%; inactive means the rest.
Assays:
[1] = NCI Yeast Anticancer Drug Screen. Data for the rad50 strain (AID 155);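 further: 0% = growth of vehicle-only cultures of the same strain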; settings: S. cerevisiae rad50 strain growth inhibition; at 50.0 µM; stronger effect = higher value
Summary of the method: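 Readout: growth inhibition relative to vehicle-treated cultures. Compound exposure was carried out in a genetically defined yeast strain deficient in DNA damage repair.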

[2] = NCI Yeast Anticancer Drug Screen. Data for the mec2-1 strain (AID 157); settings: S. cerevisiae mec2-1 strain, at 50.0 µM, stronger effect = higher value
Summary of the method: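 Compounds were applied to mec2-1 yeast cells. Their growth was then compared with that of vehicle-treated cultures to give growth inhibition.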

[3] = NCI Yeast Anticancer Drug Screen. Data for the sgs1 mgt1 strain (AID 161);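 further: 0% = growth of cultures given vehicle only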; settings: S. cerevisiae sgs1 mgt1 strain, at 50.0 µM, stronger effect = higher value
Summary of the method: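 Growth of a repair-deficient yeast mutant was monitored after compound treatment and expressed as inhibition relative to vehicle-treated cultures.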

[4] = NCI Yeast Anticancer Drug Screen. Data for the cln2 rad14 strain (AID 165);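 further: 0% = growth equal to vehicle treated cultures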; settings: S. cerevisiae cln2 rad14 strain, at 50.0 µM, stronger effect = higher value
Summary of the method: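 Strain: cln2 rad14 yeast, altered in cell cycle control and DNA damage repair. Read-out: growth inhibition vs vehicle.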

[5] = NCI Yeast Anticancer Drug Screen. Data for the bub3 strain (AID 167); settings: S. cerevisiae bub3 mutant strain, at 50.0 µM, stronger effect = higher value
Summary of the method: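 Readout: yeast growth inhibition, expressed relative to vehicle-only wells. The test organism is a mutant strain from a panel with lesions in DNA repair or checkpoint genes.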

[6] = NCI Yeast Anticancer Drug Screen. Data for the mlh1 rad18 strain (AID 175); settings: S. cerevisiae mlh1 rad18 strain growth inhibition; at 50.0 µM; stronger effect = higher value
Summary of the method: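 A repair-deficient yeast strain is exposed to test compound, and growth is scored relative to vehicle-treated controls.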

Measured: growth inhibition

COC(=O)c1nc(=S)[nH]c(C(=O)OC)c1C(=O)c1cccc2ccccc12
inactive: [1] 8.6% | [2] 34.4% | [3] 4.35% | [4] -24.3% | [5] -5.5% | [6] 13.1%

C(=N\c1oc(-c2ccccc2)nc1SCc1ccccc1)/c1ccccc1
inactive: [1] 2.75% | [2] 11.2% | [3] 23.1% | [4] -19.8% | [5] 7.3% | [6] 25.9%

CC1(c2ccccc2)CCC(=O)NC1 (configuration not stated)
inactive: [1] -0.15% | [2] -37.5% | [3] -2.1% | [4] 8.45% | [5] -7.25% | [6] 11.6%

COC(=O)[C@@]1(C)/C(=N/NS(=O)(=O)c2ccc(C)cc2)CCC[C@@H]1C
inactive: [1] 11.4% | [2] -23% | [3] -7.15% | [4] 3.05% | [5] -1.4% | [6] -1.85%

COc1cc2c(cc1OC)C1=C(/C=C\C(C)=O)CCN1CC2
inactive: [1] -6.9% | [2] 20.9% | [3] -4.45% | [4] -8.65% | [5] 0.1% | [6] 5.55%

CC1(C)OC(=O)N=C1c1ccc(Br)cc1
inactive: [1] 1.4% | [2] -25.6% | [3] -21.1% | [4] 21.8% | [5] -22% | [6] 15.3%

COc1cc(CCl)cc(OC)c1OC
inactive: [1] -13.7% | [2] -12% | [3] -7.7% | [4] -21.9% | [5] -7.65% | [6] -11.8%

CC1(C)C2CCC(CCOC(=O)COc3ccc(Cl)cc3Cl)C1C2 (configuration not stated)
inactive: [1] -13% | [2] -5.45% | [3] 1% | [4] -34.8% | [5] 5% | [6] 29%

N#CC1(c2ccccc2)C(c2ccccc2)=C1c1ccccc1
inactive: [1] 1.75% | [2] 5.15% | [3] 2.25% | [4] -4.55% | [5] 8.7% | [6] -8.95%

CN(/N=C(\C(=O)O)c1ccccc1)C1=NCCN1
inactive: [1] -12% | [2] -7.95% | [3] -4.65% | [4] 41.2% | [5] -1.4% | [6] 9.3%

CCNC(=O)Nc1ccccn1
inactive: [1] -8.4% | [2] -1.55% | [3] 8.85% | [4] 0.5% | [5] -5.05% | [6] -2.4%

COc1cc2ccc(/C=C/C(=O)c3ccc4c(c3)OCO4)cc2cc1OC
inactive: [1] -7.3% | [2] -3.75% | [3] 3.25% | [4] 22.4% | [5] 6.4% | [6] -4.65%

CN(C)CC(Oc1ccccc1)C(=O)c1ccccc1 (configuration not stated)
inactive: [1] -3.2% | [2] -10.2% | [3] 29.8% | [4] -26.3% | [5] -16.9% | [6] -5.15%

Cc1ccc(C)c(NC(=O)Oc2ccc(Br)cc2Br)c1
inactive: [1] 11.4% | [2] 5.9% | [3] 3.4% | [4] -28.1% | [5] -1% | [6] 18.1%

COC(=O)C(C)C1Sc2ccccc2NC1=O (configuration not stated)
inactive: [1] 4.6% | [2] 1.85% | [3] -17.3% | [4] -4% | [5] -16.6% | [6] 2.6%

COC/C=C\COC
inactive: [1] 3.45% | [2] 5% | [3] 17.6% | [4] -2.15% | [5] -6.3% | [6] 22.1%

CCC1CN2CCc3cc(OC)c(OC)cc3C2CC1O (configuration not stated)
inactive: [1] 1.3% | [2] 40.4% | [3] 20% | [4] -3.1% | [5] 44.4% | [6] 27.9%

Brc1ccc(/C=C/c2ccnnc2)cc1
inactive: [1] 41.5% | [2] 33.8% | [3] 34.6% | [4] 25.5% | [5] 47.7% | [6] 34.4%

CN(C)c1ccc(C(=O)C2N=NCC2c2ccccc2)cc1 (configuration not stated)
inactive: [1] 10.3% | [2] -1.3% | [3] 13% | [4] 7.3% | [5] 12.8% | [6] 17.2%

CC(C)(C)CC(C)(C)NC(=O)CCl
inactive: [1] -6.05% | [2] 2.15% | [3] 2.6% | [4] -4.85% | [5] 10.3% | [6] -5.45%

CCN(CC)Cc1cc(NC(C)=O)ccc1O
inactive: [1] -5.1% | [2] -13.7% | [3] -17.4% | [4] 11.1% | [5] -4.95% | [6] 2.3%

CC(C)(C)n1nc(C2CC2)c(Br)c1NC(=O)c1ccc(Cl)cc1
inactive: [1] -4.45% | [2] -0.95% | [3] 22.9% | [4] 0.45% | [5] 11.1% | [6] 1.7%

COc1ccc(C(CC(=O)O)c2ccc(OC)cc2OC)cc1 (configuration not stated)
inactive: [1] -0.3% | [2] 0.8% | [3] 11.8% | [4] -24.5% | [5] 0.85% | [6] 6.95%

O=C(O)c1[nH]ncc1[N+](=O)[O-]
inactive: [1] 24.1% | [2] -4.85% | [3] -5.05% | [4] 11.3% | [5] 11% | [6] 2.8%

O=c1[nH]cnc2c1ncn2CCCCO
inactive: [1] -0.15% | [2] -5.25% | [3] 1.6% | [4] 2.7% | [5] -0.05% | [6] 10.4%

CC(Oc1ccc2c(-c3ccc(Cl)cc3)cc(=O)oc2c1)C(=O)O (configuration not stated)
inactive: [1] -15.9% | [2] -4.15% | [3] 13.6% | [4] 19.1% | [5] -7.15% | [6] 32.9%

Cc1nnc2n(c1=O)CCN2C
inactive: [1] -1.65% | [2] 0.1% | [3] 12.3% | [4] -4.4% | [5] 7.8% | [6] 26.2%

CC1(C)C(=O)CC1C(=O)O (configuration not stated)
inactive: [1] 4.55% | [2] -0.25% | [3] -0.45% | [4] 12.3% | [5] 7.5% | [6] 8.75%

CC(=O)N(C)N=Nc1ccc(C(F)(F)F)cc1
inactive: [1] -7.7% | [2] -12.7% | [3] -9% | [4] -30.1% | [5] -5.8% | [6] -4.5%

C[C@]12CCC(=O)C=C1CC[C@@H]1[C@@H]2CC[C@@]2(C)[C@H]1CC[C@]2(O)C(=O)CCC#N
inactive: [1] -23.1% | [2] -2.6% | [3] 17.1% | [4] -33.4% | [5] -16.8% | [6] 13.2%

CCC1CCN=C(NS(=O)(=O)c2cc(C)c(Cl)cc2S)N1 (configuration not stated)
inactive: [1] -29.8% | [2] -5.25% | [3] -25.2% | [4] -18.1% | [5] 4.9% | [6] -33%

O=c1cc(CCl)nc2c3ncn(C4OC(CO)C(O)C4O)c3ncn12 (configuration not stated)
inactive: [1] -11.8% | [2] -16.5% | [3] -0.25% | [4] -5.95% | [5] -8.15% | [6] -0.55%

COc1ccc2ccccc2c1
inactive: [1] -21% | [2] -30% | [3] -12.2% | [4] -23.9% | [5] 1.35% | [6] -31.6%

CCN(CC)CCNc1ccc2ncn3c4ccccc4c(=O)c1c23
inactive: [1] 19.9% | [2] 8.85% | [3] -16.1% | [4] 33.1% | [5] 29.1% | [6] 42.9%

COc1cc2c(cc1OC)C(O)C(O)(CO)C(C(=O)O)C2c1cc(OC)c(OC)c(OC)c1 (configuration not stated)
inactive: [1] 24.4% | [2] -10.3% | [3] 12.1% | [4] 18.2% | [5] 25.1% | [6] 22.7%

NC(=O)c1csc([C@@H](O)Cc2ccccc2)n1
inactive: [1] -2.25% | [2] 3.5% | [3] 7.5% | [4] -7.7% | [5] 8.35% | [6] 7.95%

Cc1ccc(S(=O)(=O)OC2C(OC(=O)c3ccccc3)OCC(O)C2O)cc1 (configuration not stated)
inactive: [1] 23.6% | [2] 2.45% | [3] 6.1% | [4] -11.8% | [5] 6.5% | [6] 3.35%

CC1=C(CCC(C)CO)OC2CC3C4CCC5CC(O)CCC5(C)C4CCC3(C)C12 (configuration not stated)
inactive: [1] -4.5% | [2] -22.6% | [3] -24.7% | [4] -1.9% | [5] -21.1% | [6] -16.4%

COCCCNC1=C(C#N)C(=O)NC(c2cccc([N+](=O)[O-])c2)S1 (configuration not stated)
inactive: [1] -9.7% | [2] -27.4% | [3] 1.75% | [4] 7.85% | [5] -9.8% | [6] -32.7%

CCCC(=O)Nc1ccc(OCC)cc1
inactive: [1] -9.5% | [2] -4.1% | [3] -11.8% | [4] -49.5% | [5] -18.8% | [6] -16.6%

CCc1ccc(O[Si](C)(C)C)cc1
inactive: [1] 5.35% | [2] 3.25% | [3] -15.6% | [4] -25.4% | [5] -21.9% | [6] -3.9%

CCOC(=O)C/C(C(=O)O)=C(\C)c1ccc2ccccc2c1
inactive: [1] -10.4% | [2] 18.1% | [3] 20.9% | [4] 1.15% | [5] -2.25% | [6] -0.85%

— PubChem BioAssay (NCI)
